Reference: ChEMBL document CHEMBL2218924, “A broad activity screen in support of a chemogenomic map for kinase signalling research and drug discovery” (Biochem J, 2013)

Legend:
[1] = target: ALK tyrosine kinase receptor (Homo sapiens) (UniProt Q9UM73); conditions: at 10 µM
[2] = target: T1, Activin receptor type-1B (Homo sapiens) (UniProt P36896); conditions: at 1 µM
T1 sequence (whole entry): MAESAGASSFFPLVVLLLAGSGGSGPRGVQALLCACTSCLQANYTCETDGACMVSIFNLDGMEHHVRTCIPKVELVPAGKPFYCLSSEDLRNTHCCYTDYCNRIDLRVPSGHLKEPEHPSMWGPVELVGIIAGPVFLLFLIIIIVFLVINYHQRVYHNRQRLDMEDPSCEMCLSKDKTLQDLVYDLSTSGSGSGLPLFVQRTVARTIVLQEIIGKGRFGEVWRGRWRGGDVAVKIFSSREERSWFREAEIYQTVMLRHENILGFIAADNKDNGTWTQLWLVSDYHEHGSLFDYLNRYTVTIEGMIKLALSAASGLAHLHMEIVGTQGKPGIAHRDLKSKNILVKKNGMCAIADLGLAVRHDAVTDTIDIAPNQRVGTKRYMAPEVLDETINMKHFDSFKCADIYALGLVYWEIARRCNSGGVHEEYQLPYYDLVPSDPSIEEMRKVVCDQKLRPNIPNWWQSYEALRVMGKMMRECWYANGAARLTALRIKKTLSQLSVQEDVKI

[3] = target: T1, Activin receptor type-1B (Homo sapiens); conditions: at 10 µM
[4] = target: T2, AMP-activated protein kinase (AMPK) alpha-1/beta-1/gamma-1 (Homo sapiens) (UniProt P54619+Q9Y478+Q13131); conditions: at 1 µM
[5] = target: T2, AMP-activated protein kinase (AMPK) alpha-1/beta-1/gamma-1 (Homo sapiens); conditions: at 10 µM
[6] = target: T3, AMP-activated protein kinase, AMPK (Homo sapiens) (UniProt P54646+O43741+P54619+Q9UGJ0+Q9Y478+Q13131+Q9UGI9); conditions: at 1 µM
[7] = target: T3, AMP-activated protein kinase, AMPK (Homo sapiens); conditions: at 10 µM
[8] = target: T4, NUAK family SNF1-like kinase 1 (Homo sapiens) (UniProt O60285); conditions: at 1 µM
T4 sequence (whole entry): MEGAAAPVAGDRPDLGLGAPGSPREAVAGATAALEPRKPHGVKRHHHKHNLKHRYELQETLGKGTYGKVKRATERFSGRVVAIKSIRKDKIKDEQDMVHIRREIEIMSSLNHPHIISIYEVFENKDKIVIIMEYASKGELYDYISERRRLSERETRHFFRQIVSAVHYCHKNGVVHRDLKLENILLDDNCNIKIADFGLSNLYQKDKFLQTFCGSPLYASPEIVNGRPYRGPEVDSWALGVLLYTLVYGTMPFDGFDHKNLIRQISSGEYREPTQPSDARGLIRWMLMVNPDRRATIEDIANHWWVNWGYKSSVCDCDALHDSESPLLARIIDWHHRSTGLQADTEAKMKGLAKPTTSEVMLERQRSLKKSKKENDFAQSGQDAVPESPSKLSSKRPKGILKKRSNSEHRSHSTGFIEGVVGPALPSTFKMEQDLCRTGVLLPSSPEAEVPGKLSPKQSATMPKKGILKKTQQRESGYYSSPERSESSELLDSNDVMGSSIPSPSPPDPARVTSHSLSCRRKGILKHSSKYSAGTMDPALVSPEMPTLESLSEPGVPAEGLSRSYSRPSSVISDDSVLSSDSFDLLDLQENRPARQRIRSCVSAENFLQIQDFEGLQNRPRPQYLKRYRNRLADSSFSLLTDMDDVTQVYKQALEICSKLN

[9] = target: T4, NUAK family SNF1-like kinase 1 (Homo sapiens); conditions: at 10 µM
[10] = target: T5, Mitogen-activated protein kinase kinase kinase 5 (Homo sapiens) (UniProt Q99683); conditions: at 1 µM
T5 sequence (whole entry): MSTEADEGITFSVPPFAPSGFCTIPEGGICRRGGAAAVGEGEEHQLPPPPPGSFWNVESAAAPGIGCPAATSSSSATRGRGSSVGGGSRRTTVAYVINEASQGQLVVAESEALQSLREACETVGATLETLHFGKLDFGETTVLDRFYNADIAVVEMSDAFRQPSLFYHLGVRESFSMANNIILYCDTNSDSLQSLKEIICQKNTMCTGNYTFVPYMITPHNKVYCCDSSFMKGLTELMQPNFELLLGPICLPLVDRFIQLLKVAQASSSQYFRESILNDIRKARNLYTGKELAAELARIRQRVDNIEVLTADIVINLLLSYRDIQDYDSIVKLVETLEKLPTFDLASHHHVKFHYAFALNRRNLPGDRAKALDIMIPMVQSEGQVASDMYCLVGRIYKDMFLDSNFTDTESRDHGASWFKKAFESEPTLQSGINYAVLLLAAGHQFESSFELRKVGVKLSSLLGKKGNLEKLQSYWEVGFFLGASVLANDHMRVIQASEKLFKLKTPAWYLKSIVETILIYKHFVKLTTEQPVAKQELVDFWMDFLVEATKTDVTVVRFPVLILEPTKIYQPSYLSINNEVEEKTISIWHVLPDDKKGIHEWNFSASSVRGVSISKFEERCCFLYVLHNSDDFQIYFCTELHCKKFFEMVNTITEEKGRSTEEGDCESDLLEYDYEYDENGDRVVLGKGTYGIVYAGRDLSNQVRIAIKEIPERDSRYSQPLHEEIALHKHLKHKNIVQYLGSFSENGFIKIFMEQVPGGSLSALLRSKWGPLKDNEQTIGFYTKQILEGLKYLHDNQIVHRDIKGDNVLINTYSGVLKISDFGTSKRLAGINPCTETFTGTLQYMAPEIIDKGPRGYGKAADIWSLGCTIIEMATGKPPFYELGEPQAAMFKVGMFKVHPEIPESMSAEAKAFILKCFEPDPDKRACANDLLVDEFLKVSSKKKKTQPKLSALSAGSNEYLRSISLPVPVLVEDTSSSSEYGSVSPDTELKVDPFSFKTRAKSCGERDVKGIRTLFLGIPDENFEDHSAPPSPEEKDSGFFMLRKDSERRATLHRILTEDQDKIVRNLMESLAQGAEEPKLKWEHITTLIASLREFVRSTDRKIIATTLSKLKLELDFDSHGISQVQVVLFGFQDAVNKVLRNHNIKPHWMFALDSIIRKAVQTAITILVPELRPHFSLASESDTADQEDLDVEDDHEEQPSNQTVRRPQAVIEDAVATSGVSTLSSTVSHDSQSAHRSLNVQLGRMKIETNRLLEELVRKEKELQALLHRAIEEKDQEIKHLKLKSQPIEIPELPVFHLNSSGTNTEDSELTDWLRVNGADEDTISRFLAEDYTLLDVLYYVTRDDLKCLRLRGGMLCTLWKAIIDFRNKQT

[11] = target: Platelet-derived growth factor receptor alpha (Homo sapiens) (UniProt P16234); conditions: at 1 µM
[12] = target: Platelet-derived growth factor receptor alpha (Homo sapiens) (UniProt P16234); conditions: at 10 µM
[13] = target: Platelet-derived growth factor receptor beta (Homo sapiens) (UniProt P09619); conditions: at 1 µM
[14] = target: Platelet-derived growth factor receptor beta (Homo sapiens) (UniProt P09619); conditions: at 10 µM
[15] = target: T6, 3-phosphoinositide-dependent protein kinase 1 (Homo sapiens) (UniProt O15530); conditions: at 1 µM
T6 sequence (whole entry): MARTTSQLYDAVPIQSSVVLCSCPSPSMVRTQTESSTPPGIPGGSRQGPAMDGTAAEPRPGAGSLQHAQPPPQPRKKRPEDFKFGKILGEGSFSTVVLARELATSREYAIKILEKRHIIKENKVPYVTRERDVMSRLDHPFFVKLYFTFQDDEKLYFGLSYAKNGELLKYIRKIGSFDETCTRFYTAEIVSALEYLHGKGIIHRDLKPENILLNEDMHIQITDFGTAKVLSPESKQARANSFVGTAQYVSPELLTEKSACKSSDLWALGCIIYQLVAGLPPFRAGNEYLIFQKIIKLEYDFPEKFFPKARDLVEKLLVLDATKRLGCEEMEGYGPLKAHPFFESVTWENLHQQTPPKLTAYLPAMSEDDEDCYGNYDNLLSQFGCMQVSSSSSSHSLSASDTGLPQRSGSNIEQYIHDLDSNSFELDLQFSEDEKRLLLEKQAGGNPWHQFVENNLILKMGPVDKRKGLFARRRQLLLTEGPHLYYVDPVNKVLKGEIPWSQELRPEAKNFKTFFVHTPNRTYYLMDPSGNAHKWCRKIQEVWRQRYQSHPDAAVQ

[16] = target: T6, 3-phosphoinositide-dependent protein kinase 1 (Homo sapiens); conditions: at 10 µM
[17] = target: cAMP-dependent protein kinase catalytic subunit alpha (Homo sapiens) (UniProt P17612); conditions: at 1 µM
[18] = target: cAMP-dependent protein kinase catalytic subunit alpha (Homo sapiens) (UniProt P17612); conditions: at 10 µM
[19] = target: RAC-gamma serine/threonine-protein kinase (Homo sapiens) (UniProt Q9Y243); conditions: at 1 µM
[20] = target: RAC-gamma serine/threonine-protein kinase (Homo sapiens) (UniProt Q9Y243); conditions: at 10 µM

Sequence of Platelet-derived growth factor receptor alpha (Homo sapiens) (P16234 whole entry): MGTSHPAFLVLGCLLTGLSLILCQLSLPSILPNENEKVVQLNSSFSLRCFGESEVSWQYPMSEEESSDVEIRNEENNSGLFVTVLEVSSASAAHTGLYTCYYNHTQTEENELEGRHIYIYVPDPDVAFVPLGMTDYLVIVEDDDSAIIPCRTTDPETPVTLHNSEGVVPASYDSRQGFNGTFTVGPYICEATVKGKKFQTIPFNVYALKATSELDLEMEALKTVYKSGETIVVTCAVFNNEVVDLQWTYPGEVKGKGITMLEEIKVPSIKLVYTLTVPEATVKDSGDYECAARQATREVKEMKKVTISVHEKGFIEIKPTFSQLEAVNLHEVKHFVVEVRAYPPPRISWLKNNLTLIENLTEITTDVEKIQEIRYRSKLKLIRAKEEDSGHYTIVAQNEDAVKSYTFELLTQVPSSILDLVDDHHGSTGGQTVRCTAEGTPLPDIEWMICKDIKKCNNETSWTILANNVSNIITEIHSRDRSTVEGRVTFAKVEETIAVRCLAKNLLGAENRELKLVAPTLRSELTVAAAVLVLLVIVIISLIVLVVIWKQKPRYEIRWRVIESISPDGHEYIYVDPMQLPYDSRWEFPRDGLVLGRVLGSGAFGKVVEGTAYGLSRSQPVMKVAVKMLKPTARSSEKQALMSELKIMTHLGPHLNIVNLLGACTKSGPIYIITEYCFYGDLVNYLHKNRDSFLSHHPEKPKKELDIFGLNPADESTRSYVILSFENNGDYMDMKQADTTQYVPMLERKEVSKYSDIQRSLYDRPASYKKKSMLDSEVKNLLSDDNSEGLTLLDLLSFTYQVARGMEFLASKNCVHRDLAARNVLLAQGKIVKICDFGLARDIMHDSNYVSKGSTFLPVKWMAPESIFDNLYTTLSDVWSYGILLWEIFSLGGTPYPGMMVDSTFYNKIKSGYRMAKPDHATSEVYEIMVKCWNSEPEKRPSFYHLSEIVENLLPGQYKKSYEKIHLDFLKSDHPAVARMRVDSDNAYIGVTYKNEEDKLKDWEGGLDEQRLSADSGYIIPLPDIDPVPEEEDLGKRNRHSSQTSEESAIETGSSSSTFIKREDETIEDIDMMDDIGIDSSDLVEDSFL
Sequence of Platelet-derived growth factor receptor beta (Homo sapiens) (P09619 whole entry): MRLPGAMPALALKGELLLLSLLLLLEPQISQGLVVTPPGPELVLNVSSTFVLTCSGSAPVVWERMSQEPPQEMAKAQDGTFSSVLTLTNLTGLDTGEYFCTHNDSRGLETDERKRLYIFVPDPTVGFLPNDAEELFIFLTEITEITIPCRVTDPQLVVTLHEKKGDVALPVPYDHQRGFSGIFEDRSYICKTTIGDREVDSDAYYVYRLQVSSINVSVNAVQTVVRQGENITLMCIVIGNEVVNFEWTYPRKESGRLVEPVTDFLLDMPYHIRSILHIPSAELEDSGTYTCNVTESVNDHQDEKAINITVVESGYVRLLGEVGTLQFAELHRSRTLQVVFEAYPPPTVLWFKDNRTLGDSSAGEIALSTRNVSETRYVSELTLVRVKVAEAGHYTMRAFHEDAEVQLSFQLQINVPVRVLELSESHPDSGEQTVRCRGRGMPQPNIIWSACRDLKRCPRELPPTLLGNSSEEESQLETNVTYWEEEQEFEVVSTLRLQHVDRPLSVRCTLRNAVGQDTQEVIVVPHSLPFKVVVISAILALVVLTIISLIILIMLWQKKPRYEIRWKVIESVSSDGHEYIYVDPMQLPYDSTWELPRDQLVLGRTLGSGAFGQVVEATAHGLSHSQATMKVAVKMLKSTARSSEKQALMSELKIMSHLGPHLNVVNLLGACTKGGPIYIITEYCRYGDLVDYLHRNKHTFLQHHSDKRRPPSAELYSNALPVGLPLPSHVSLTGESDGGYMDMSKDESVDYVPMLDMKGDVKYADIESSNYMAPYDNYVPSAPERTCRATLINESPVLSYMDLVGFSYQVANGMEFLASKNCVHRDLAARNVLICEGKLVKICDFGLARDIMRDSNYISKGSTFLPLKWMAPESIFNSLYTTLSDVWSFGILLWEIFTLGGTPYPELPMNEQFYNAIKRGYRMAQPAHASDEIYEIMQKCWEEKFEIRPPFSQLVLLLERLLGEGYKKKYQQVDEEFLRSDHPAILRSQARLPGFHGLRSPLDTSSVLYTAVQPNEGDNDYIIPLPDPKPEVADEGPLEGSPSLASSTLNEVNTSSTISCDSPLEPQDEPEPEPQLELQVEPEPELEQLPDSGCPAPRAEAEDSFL
Sequence of RAC-gamma serine/threonine-protein kinase (Homo sapiens) (Q9Y243 whole entry): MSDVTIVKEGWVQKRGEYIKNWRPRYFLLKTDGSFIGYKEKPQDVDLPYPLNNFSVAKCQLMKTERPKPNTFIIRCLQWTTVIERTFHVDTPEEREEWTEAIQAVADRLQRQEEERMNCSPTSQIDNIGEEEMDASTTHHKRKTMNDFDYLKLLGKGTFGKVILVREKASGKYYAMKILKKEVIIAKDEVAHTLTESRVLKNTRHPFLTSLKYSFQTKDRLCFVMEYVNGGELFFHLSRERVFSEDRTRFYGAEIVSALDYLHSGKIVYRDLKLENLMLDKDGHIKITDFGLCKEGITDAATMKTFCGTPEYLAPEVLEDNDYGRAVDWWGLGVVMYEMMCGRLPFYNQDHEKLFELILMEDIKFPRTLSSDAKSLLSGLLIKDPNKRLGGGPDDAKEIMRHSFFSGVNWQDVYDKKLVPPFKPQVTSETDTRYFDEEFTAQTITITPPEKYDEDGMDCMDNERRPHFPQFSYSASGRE
T2 sequence (P54619 whole entry): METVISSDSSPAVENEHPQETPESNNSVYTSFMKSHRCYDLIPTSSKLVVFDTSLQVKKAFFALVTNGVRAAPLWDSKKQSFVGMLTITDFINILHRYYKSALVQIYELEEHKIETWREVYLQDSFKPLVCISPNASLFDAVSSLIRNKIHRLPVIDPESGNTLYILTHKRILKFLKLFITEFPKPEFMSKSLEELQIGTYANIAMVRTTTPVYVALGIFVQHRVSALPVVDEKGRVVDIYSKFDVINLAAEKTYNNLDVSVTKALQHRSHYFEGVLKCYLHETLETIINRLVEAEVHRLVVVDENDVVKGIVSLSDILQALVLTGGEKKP
T2 sequence (Q13131 whole entry partner): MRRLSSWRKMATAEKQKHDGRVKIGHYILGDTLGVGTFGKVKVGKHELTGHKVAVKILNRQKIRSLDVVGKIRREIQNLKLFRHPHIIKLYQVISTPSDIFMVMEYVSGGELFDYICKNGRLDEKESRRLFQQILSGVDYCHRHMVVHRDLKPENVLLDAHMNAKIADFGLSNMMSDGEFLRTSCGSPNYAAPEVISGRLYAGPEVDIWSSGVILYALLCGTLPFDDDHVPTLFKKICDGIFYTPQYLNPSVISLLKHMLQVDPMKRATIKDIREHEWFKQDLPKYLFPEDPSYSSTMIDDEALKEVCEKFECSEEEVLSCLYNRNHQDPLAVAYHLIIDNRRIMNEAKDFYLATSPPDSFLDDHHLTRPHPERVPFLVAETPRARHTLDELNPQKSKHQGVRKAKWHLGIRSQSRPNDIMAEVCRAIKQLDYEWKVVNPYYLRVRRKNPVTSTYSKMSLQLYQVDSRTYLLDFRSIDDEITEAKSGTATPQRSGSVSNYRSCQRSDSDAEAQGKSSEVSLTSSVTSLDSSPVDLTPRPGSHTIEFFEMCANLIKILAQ
T2 sequence (Q9Y478 2-270 partner limits assumed): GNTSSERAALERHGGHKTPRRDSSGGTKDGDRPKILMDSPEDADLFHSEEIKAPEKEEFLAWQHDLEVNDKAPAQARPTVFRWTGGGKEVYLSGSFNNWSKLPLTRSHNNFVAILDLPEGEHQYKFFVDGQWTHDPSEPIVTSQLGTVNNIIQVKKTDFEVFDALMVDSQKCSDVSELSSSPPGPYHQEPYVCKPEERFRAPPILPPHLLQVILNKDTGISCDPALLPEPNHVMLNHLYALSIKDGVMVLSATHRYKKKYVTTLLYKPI

Row | Structure (SMILES) | residual activity [1] [%] | residual activity [2] [%] | residual activity [3] [%] | residual activity [4] [%] | residual activity [5] [%] | residual activity [6] [%] | residual activity [7] [%] | residual activity [8] [%] | residual activity [9] [%] | residual activity [10] [%] | residual activity [11] [%] | residual activity [12] [%] | residual activity [13] [%] | residual activity [14] [%] | residual activity [15] [%] | residual activity [16] [%] | residual activity [17] [%] | residual activity [18] [%] | residual activity [19] [%] | residual activity [20] [%]
1 | Nc1cccc(-c2cc3c(Oc4cccc(O)c4)ncnc3[nH]2)c1 | 8 | 72 | 36 | 53 | 13 | 54 | 15 | 31 | 7 | 96 | 48 | 10 | 48 | 8 | 92 | 40 | 94 | 85 | – | –
2 | CCN(CC)CCCCN1c2ccccc2Oc2ccc(Cl)cc21 | 132 | 136 | 100 | 116 | 100 | 131 | 112 | 115 | 87 | 96 | 126 | 104 | 119 | 108 | 131 | 138 | 95 | 147 | 126 | 113
3 | Cc1nc2cc3nc(-c4cccs4)cnc3cc2n1C | 112 | 123 | 88 | 116 | 83 | 118 | 85 | 116 | 78 | 109 | 78 | 15 | 97 | 46 | 109 | 109 | 104 | 106 | 112 | 102
4 | COc1cc2ncnc(Nc3ccc(Oc4ccccc4)cc3)c2cc1OC | 72 | 121 | 112 | 86 | 140 | 94 | 144 | 104 | 79 | 84 | 79 | 42 | 102 | 83 | 109 | 120 | 92 | 134 | 92 | 106
5 | O=C1Nc2cc(Br)ccc2/C1=C1/Nc2ccccc2/C1=N\O | 10 | 109 | 96 | 2 | 10 | 1 | 10 | 11 | 18 | 91 | 30 | 6 | 36 | 11 | 42 | 37 | 89 | 97 | 83 | 83
6 | COc1ccc(CNc2nc(N(CCO)CCO)nc3c2ncn3C(C)C)cc1 | 61 | 97 | 118 | 97 | 80 | 86 | 88 | 107 | 77 | 95 | 101 | 102 | 93 | 100 | 100 | 100 | 93 | 85 | 72 | 69
7 | CCC(=O)Nc1ccc2ncnc(Nc3cccc(Br)c3)c2c1 | 88 | 125 | 105 | 103 | 94 | 105 | 87 | 99 | 92 | 108 | 117 | 91 | 96 | 92 | 111 | 107 | 88 | 102 | 102 | 99
8 | O=C(Nc1cccc(Nc2cc(Nc3cccc(C(F)(F)F)c3)ncn2)c1)C1CC1 | 22 | 126 | 124 | 97 | 73 | 103 | 74 | 90 | 127 | 104 | 110 | 109 | 98 | 93 | 93 | 87 | 103 | 112 | 90 | 96
9 | Cn1cc(/C=C2\C(=O)Nc3ccc(S(N)(=O)=O)cc32)c2ccccc21 | 31 | 118 | 104 | 9 | 4 | 9 | 4 | 18 | 11 | 29 | 77 | 33 | 98 | 51 | 76 | 32 | 93 | 57 | 88 | 81
10 | COc1cccc(-c2cc(=O)c3ccccc3o2)c1N | 83 | 111 | 108 | 101 | 96 | 98 | 94 | 109 | 93 | 119 | 107 | 110 | 114 | 108 | 114 | 99 | 96 | 95 | 100 | 95
11 | Cc1ccc(S(=O)(=O)/C=C/C#N)cc1 | 93 | 103 | 106 | 89 | 89 | 87 | 86 | 109 | 94 | 111 | 100 | 109 | 104 | 107 | 105 | 108 | 102 | 102 | 108 | 85
12 | O=[N+]([O-])c1ccc(-c2nc(-c3ccc(F)cc3)c(-c3ccncc3)[nH]2)cc1 | 65 | 38 | 35 | 97 | 94 | 91 | 91 | 103 | 89 | 96 | 114 | 114 | 103 | 111 | 117 | 100 | 97 | 82 | 98 | 75
13 | CC#CC(=O)Nc1cc2c(Nc3ccc(F)c(Cl)c3)ncnc2cn1 | 81 | 137 | 99 | 99 | 84 | 79 | 74 | 95 | 86 | 104 | 113 | 42 | 105 | 86 | 102 | 100 | 99 | 77 | 93 | 91
14 | O=C1NC(=O)c2cc(Nc3ccc(F)cc3)c(Nc3ccc(F)cc3)cc21 | 42 | 129 | 88 | 93 | 73 | 92 | 66 | 101 | 75 | 110 | 115 | 107 | 109 | 95 | 106 | 110 | 100 | 82 | 98 | 65
